The results in this text go back to PubChem BioAssay.

Test [1] can be described thus: HepG2 cytotoxicity, primary screen, cytotoxicity control for P. falciparum antimalarial project, cell-based, ATP luminescence (AID 2303;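 active = inhibition above 50%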;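 also: 0% = DMSO wells and 100% = digitonin-killed cells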). The note with it: HepG2 viability, 24-48 h, at 10 µM, stronger effect = higher value.
For test [2], the target named is L-lactate dehydrogenase (Plasmodium falciparum (isolate CDC / Honduras)) (UniProt Q27743). In words: PfLDH activity inhibition – cell lysate, 3D7 strain, counter-screen for P. falciparum growth inhibition project (AID 2304).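 Also: 0% = vehicle and 100% = reference inhibitor.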 The note with it: P. falciparum 3D7 crude extract, LDH APAD/NBT absorbance; at 2 µM; stronger effect = higher value.
Sequence of L-lactate dehydrogenase (Plasmodium falciparum (isolate CDC / Honduras)) (Q27743 whole entry, looked up): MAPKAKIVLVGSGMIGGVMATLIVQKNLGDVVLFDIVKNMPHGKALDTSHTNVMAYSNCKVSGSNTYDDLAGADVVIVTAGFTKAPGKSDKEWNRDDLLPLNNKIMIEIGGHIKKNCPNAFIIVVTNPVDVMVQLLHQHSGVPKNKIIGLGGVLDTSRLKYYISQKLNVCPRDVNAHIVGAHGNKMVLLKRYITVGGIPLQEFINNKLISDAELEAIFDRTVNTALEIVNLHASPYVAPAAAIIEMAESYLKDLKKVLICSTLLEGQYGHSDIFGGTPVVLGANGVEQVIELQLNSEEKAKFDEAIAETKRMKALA
Test [3] can be described thus: inhibition of 3D7 malaria parasite growth – strain 3D7 (AID 2306).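 Also: 0% = DMSO wells and 100% = chloroquine plus artemisinin control wells.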 The following applies: P. falciparum 3D7 erythrocytic growth, LDH absorbance, 72 h; at 2 µM; stronger effect = higher value.
The target of test [4] is Calcium-dependent protein kinase 1 (Plasmodium falciparum (isolate 3D7)) (UniProt P62344). In words: PfCDPK1 kinase inhibitors, biochemical, TCAMS library (AID 1159585; cut-off not given, nearly all actives have IC50 up to about 0.98 µM;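 also: inhibitors leave more ATP so luminescence rises with inhibition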). The note with it: recombinant PfCDPK1, Kinase-Glo ATP depletion luminescence.
Sequence of Calcium-dependent protein kinase 1 (Plasmodium falciparum (isolate 3D7)) (P62344 whole entry, looked up): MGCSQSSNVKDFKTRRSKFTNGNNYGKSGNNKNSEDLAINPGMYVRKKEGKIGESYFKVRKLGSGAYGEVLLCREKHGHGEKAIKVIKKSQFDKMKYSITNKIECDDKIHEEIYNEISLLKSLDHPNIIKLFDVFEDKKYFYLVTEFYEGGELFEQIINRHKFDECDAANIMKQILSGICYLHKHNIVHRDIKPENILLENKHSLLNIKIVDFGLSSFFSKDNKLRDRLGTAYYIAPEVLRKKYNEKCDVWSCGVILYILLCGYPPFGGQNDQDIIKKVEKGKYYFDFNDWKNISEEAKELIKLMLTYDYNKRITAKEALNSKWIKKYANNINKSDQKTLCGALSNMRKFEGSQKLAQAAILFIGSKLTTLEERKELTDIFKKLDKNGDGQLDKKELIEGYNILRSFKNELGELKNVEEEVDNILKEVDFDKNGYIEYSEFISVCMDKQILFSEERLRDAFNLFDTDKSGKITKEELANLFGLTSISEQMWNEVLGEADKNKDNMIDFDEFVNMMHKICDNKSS
For test [5], the target named is Plasmodium falciparum protein kinase 6 (PK6, PF3D7_1337100) (UniProt Q8IDW1). In words: PfPK6 kinase inhibitors, biochemical, TCAMS library (AID 1159586). The note with it: recombinant PfPK6, Kinase-Glo ATP depletion luminescence.
Sequence of Plasmodium falciparum protein kinase 6 (PK6, PF3D7_1337100) (Q8IDW1 1-305): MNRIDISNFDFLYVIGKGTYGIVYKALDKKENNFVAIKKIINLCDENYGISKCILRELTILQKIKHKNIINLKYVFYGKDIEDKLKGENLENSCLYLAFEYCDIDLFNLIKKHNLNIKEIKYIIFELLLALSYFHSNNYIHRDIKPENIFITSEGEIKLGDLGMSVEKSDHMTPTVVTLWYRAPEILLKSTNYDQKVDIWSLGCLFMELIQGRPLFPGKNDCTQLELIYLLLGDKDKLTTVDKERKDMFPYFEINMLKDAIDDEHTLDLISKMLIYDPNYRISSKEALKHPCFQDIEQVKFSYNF
For test [6], the target named is Protein kinase 7 (PK7), Plasmodium falciparum 3D7 (PF3D7_0213400) (UniProt Q7YTF7). In words: inhibition of Plasmodium PK7 catalytic activity – biochemical, TCAMS antimalarial set, Kinase-Glo luminescence (AID 1159587). The note with it: recombinant PfPK7, Kinase-Glo ATP depletion luminescence.
Sequence of Protein kinase 7 (PK7), Plasmodium falciparum 3D7 (PF3D7_0213400) (Q7YTF7 1-343): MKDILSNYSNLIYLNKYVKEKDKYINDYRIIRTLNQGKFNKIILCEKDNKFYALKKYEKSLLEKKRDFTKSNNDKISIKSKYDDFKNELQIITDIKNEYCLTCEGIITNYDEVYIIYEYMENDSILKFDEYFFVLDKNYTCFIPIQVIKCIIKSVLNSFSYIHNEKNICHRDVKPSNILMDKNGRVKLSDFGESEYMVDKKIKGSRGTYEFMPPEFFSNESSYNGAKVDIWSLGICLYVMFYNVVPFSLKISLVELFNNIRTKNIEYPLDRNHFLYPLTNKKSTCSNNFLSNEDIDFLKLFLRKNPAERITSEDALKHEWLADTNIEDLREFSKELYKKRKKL
Test [7] deals with Calcium-dependent protein kinase 4 (Plasmodium falciparum (isolate 3D7)) (UniProt Q8IBS5). In words: PfCDPK4 kinase inhibitors, biochemical, TCAMS library (AID 1159588; cut-off not given, nearly all actives have IC50 up to about 0.91 µM). The following applies: recombinant PfCDPK4, Kinase-Glo ATP depletion luminescence.
Sequence of Calcium-dependent protein kinase 4 (Plasmodium falciparum (isolate 3D7)) (Q8IBS5 whole entry, looked up): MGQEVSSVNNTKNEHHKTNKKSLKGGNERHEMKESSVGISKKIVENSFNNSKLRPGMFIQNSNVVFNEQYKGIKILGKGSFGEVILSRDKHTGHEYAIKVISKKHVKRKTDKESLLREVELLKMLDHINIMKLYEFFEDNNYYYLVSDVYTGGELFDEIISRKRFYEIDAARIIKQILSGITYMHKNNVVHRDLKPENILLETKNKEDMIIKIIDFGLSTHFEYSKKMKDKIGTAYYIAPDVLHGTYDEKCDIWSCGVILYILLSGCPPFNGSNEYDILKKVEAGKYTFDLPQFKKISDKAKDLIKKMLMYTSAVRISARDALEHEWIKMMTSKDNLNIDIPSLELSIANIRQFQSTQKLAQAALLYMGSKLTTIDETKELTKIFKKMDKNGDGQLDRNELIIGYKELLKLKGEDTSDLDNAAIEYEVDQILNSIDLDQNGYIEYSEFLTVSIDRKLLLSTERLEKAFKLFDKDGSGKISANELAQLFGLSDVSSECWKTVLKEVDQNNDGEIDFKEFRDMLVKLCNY
Test [8] is described as follows: antimalarial activity against Dd2 strain (AID 2302;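 active = growth inhibition above 50% at the single 2 µM test dose, taken to imply half-maximal potency below 2 µM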;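 also: 0% = DMSO untreated growth and 100% = chloroquine plus artemisinin killed control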). The note with it: P. falciparum Dd2 in RBCs, LDH growth readout, 72 h; at 2 µM; stronger effect = higher value.

Unmarked numbers belong to inactive results. For some assays here: Potency and affinity values are given separately. Calls of active or inactive are those of the source. Unless noted, no rule for the calls is given here.

Take `O=C(O)CCc1ccc(-c2c[nH]c3ncc(-c4ccc5ncccc5c4)cc23)cc1`: the inhibition in test [1] is 30%; in test [2] it was -3%. Also, the growth inhibition in test [3] is 88% (active). The outcome in test [4], in test [5], in test [6] and in test [7] was inactive.
For the compound `COc1cccc(-c2cc3c(NCc4ccncc4)nccc3s2)c1`, the inhibition is 0% in test [1] and -2% in test [2]. For the same compound, the growth inhibition in test [3] is 87% (active). In addition, the result in test [4], in test [5], in test [6] and in test [7] was inactive.
As for `O=C(Nc1cccc(-c2nn3ccccc3c2-c2ccnc(Nc3cccc(F)c3)n2)c1)C1CCCCC1`, the values for the inhibition in test [1] and in test [2] were 44% and 3%, respectively. For the same compound, in test [3], the growth inhibition was 85% (active). Further, the result in test [4], in test [5], in test [6] and in test [7] was inactive.
On to `c1ccc2c3c([nH]c2c1)C(c1ccc2c(c1)CCO2)N(c1ncnc(N2CCN(CCCN4CCOCC4)CC2)n1)CC3` (stereo not drawn), for which the results for the inhibition in test [1] and in test [2] were 37% and -2%, respectively. Moreover, in test [3], the growth inhibition was 80% (active). For the same compound, the outcome in test [4], in test [5], in test [6] and in test [7] was inactive.
For `CC(C)C(=O)NC(NC(=S)Nc1ccc(Br)cc1)C(Cl)(Cl)Cl` (stereo not drawn), the inhibition in test [1] was -5%; in test [2], 3%. For the same compound, the growth inhibition in test [3] is 93% (active). Further, the result in test [4], in test [5], in test [6] and in test [7] was inactive.
Regarding `Brc1ccsc1-c1nc(NC2CCN(Cc3ccccc3)CC2)no1`, the figures for the inhibition in test [1] and in test [2] were 0% and -2%, respectively. In test [3], the growth inhibition is 80% (active). Besides, the outcome in test [4], in test [5], in test [6] and in test [7] was inactive.
As for `COc1ccc(CNC(=O)Nc2cccc(-c3csc(N=C(N)N)n3)c2)cc1`, the inhibition in test [1] is 8%; in test [2], 1%. In addition, in test [3], the growth inhibition was 80% (active). In addition, the outcome in test [4], in test [5], in test [6] and in test [7] was inactive.
`COc1cccc(-c2nc(Nc3ccncc3)c3ncn(C)c3n2)c1`: the inhibition in test [1] was 14%; in test [2], -1%. The growth inhibition in test [3] is 94% (active). Besides, the outcome in test [4], in test [5], in test [6] and in test [7] was inactive.
Turning to `Cc1ccc(-c2cnc3[nH]cc(-c4ccc(C(=O)O)c(C)c4)c3c2)cc1C`, the inhibition was 37% in test [1] and 0% in test [2]. The growth inhibition in test [3] is 96% (active). The outcome in test [4], in test [5], in test [6] and in test [7] was inactive.
On to `Cc1cc(OCCCN2CCCC2)ccc1NC(=O)COc1ccc(Cl)cc1C(=O)c1cc(C#N)cc(C(F)(F)F)c1`, for which the inhibition was 18% in test [1] and 2% in test [2]. Besides, the growth inhibition in test [3] was 85% (active). The result in test [4], in test [5], in test [6] and in test [7] was inactive.
For the compound `COc1c(C2CCN(CCCCNC(=O)C=Cc3ccccc3C(F)(F)F)CC2)ccc2c1CCCC2`, the inhibition is 98% (active) in test [1] and -3% in test [2]. Besides, the growth inhibition in test [3] is 96% (active). The outcome in test [4], in test [5], in test [6] and in test [7] was inactive.
On to `Clc1cccc(C=NNc2ccnc3cc(Cl)ccc23)c1`, for which the inhibition in test [2] is -4%. Besides, the result in test [4], in test [5], in test [6] and in test [7] was inactive.
As to `O=C(O)c1ccc(-c2cnc3ccc(NC4CCC(O)CC4)nn23)cc1` (stereo not drawn), the values for the growth inhibition in test [8] and in test [3] were 90% (active) and 98% (active), respectively. Besides, the results for the inhibition in test [1] and in test [2] were 9% and 3%, respectively. Further, the outcome in test [4], in test [5] and in test [7] was inactive.
For `CCc1cc2c3c(N)nc(N)nc3ccc2n1C(C)(C)C`, the inhibition in test [2] is -11%. Besides, in test [3], the growth inhibition is 99% (active). The result in test [4], in test [5], in test [6] and in test [7] was inactive.
`CCN(CC)CCCC(C)Nc1nc(C=Cc2ccc(Br)cc2)nc2cc(Cl)ccc12` (stereo not drawn): the inhibition in test [2] is -6%. For the same compound, the outcome in test [4], in test [5], in test [6] and in test [7] was inactive.
Regarding `CCc1cc(-c2n[nH]c(C(F)(F)F)c2-c2ccccc2)c(O)cc1OC`, the results for the inhibition in test [1] and in test [2] were 9% and 1%, respectively. Besides, in test [3], the growth inhibition was 84% (active). In addition, the outcome in test [4], in test [5], in test [6] and in test [7] was inactive.
On to `Cc1nc(Nc2ccc(F)cc2)nc(N2CCc3ccccc3[C@@H]2C)c1C`, for which the inhibition was 12% in test [1] and -3% in test [2]. Further, the growth inhibition in test [3] is 92% (active). In addition, the result in test [4], in test [5], in test [6] and in test [7] was inactive.
As to `O=C(O)c1cccnc1Sc1ccc(Cl)cc1`, the growth inhibition in test [8] was 4%; in test [3], 100% (active). Besides, the inhibition was 5% in test [1] and 3% in test [2]. The result in test [4], in test [6] and in test [7] was inactive.
On to `O=C(Nc1ccccc1)Nc1cccc(-c2nn3c(OCCN4CCCC4)cccc3c2-c2ccncc2)c1`, for which the growth inhibition in test [8] is 98% (active); in test [3], 102% (active). The inhibition in test [1] was 30%; in test [2] it was 4%. Also, the outcome in test [4], in test [5] and in test [6] was inactive.
